Reference: PubChem BioAssay
Calls of active or inactive are those of the source.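 Rule for the calls, unless noted: active = inhibition above 20% together with a positive visual image hit; inconclusive = visual image hit but inhibition not above 20%; inactive = no visual image hit.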

What was measured:
[1] = inhibitors of TNFa-induced NFkB p65 translocation, primary screen, imaging, HUVEC, MLSMR starter and 10KST1 sets (AID 438); details: HUVEC TNFa-induced p65 nuclear translocation; cell count: measured here: nuclei count (cytotoxicity indicator), at 2.08 µM; inhibition: at 2 µM, stronger effect = higher value, 0% TNFa-plus-vehicle, 100% no-TNFa wells;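 note: compound added about 3h40 before a 20 min TNFalpha stimulation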;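 for inhibition: signal is the nuclear over cytoplasmic p65 intensity ratio per well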
[2] = reduction of polyQ htt aggregates in cells – imaging, exon1htt(103Q)mCFP cells, high-content imaging, primary screen (AID 483;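 active = visual image review flags a hit and inhibition of aggregation exceeds 20%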;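 note: compound exposure lasted 3 days before fixation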;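 for nuclei count: percent of the per-plate median nuclei count of sample wells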); details: exon1htt(103Q)mCFP cell line, aggregate imaging, at 2 µM; inhibition of aggregation: stronger effect = higher value; nuclei count: measured here: cell count, toxicity
[3] = endothelial E-selectin expression blockers – imaging, HUVEC, immunofluorescence, MLSMR starter and 10KST1 sets, primary screen (AID 487;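 active = visually confirmed hit in the image check and inhibition above 20%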;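 for inhibition: signal is fraction of cell area covered by stained E-selectin grains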;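 for nuclei count: 100% = median nuclei count of all wells on the same plate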); details: HUVEC TNFalpha-induced E-selectin immunofluorescence imaging, at 2 µM; inhibition: stronger effect = higher value; nuclei count: measured here: cell number, toxicity
[4] = target: Voltage-gated potassium channel subunit beta-2 (Rattus norvegicus) (UniProt P62483); experiment: inhibitors of rat Kvbeta2 reductase activity – biochemical, NADPH fluorescence, primary screen (AID 622;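 active = fluorescence slope higher than the sample average by over 3 SD, cut at about -0.22 in these data, passing the limit was not always enough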;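 note: slope of raw intensity against log time taken from 70 to 1610 s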); details: recombinant KvBeta, 4-cyanobenzaldehyde reduction, at 10 µM, stronger effect = higher value
Sequence of Voltage-gated potassium channel subunit beta-2 (Rattus norvegicus) (P62483 whole entry, looked up): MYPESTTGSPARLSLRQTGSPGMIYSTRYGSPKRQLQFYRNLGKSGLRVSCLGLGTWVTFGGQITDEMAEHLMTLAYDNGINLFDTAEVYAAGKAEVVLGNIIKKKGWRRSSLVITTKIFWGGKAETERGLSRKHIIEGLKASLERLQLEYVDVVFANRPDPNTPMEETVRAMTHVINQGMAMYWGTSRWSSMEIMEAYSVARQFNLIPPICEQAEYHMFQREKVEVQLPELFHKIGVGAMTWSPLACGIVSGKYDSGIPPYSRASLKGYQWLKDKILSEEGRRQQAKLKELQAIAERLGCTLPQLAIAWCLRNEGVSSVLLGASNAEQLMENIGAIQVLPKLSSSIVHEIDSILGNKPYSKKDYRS

[5] = target: Voltage-gated potassium channel subunit beta-2 (Rattus norvegicus) (UniProt P62483); experiment: enhancers of rat Kvbeta2 NADPH turnover – biochemical, NADPH fluorescence, primary screen (AID 623;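 active = NADPH fluorescence slope more negative than the mean of all samples by about 3 SD, 99.7% confidence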;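 note: fluorescence intensity change per second fitted from 20 to 320 s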); details: Recombinant KvBeta, NADPH fluorescence decrease slope, 10 min; at 10 µM; stronger effect = lower value
[6] = target: Muscarinic acetylcholine receptor M4 (Homo sapiens) (UniProt P08173); experiment: M4-linked GIRK flux change, two-sided – cell-based, HEK293 M4/GIRK, thallium flux, BTC-AM, M4 allosteric agonist project, primary screen (AID 625;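 active = fluorescence slope after compound addition differing from the mean of all tested samples at 99.7% confidence, mostly higher but some lower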;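 note: thallium influx through GIRK channels coupled to M4 in HEK293 cells with BTC-AM dye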); details: at 10 µM, actives lie on both sides
Sequence of Muscarinic acetylcholine receptor M4 (Homo sapiens) (P08173 whole entry, looked up): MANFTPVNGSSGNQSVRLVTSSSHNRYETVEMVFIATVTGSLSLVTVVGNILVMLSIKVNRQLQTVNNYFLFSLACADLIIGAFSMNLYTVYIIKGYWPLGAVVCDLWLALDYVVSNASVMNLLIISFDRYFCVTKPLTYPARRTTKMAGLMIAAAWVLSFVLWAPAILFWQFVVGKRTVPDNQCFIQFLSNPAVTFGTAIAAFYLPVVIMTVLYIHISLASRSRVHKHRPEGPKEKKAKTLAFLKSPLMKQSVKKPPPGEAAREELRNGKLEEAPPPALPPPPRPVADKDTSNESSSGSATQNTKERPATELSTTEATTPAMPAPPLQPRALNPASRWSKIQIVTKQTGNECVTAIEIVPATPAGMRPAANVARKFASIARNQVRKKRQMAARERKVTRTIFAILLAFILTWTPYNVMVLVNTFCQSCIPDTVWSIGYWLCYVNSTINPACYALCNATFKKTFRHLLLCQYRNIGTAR

[7] = blockers of RIG-like receptor reporter activation – cell-based, Sendai virus stimulus, luciferase, 10K MLSCN set, TLR/RLR signaling modifier project, primary screen (AID 602276;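 active = inhibition at or above 50% at 10 µM; inactive = inhibition below 50%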;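 note: firefly luciferase from ISG56 promoter only with Renilla not read in this screen; 0% = Sendai virus plus DMSO and 100% = medium plus DMSO without virus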); details: HEK293 RL24 IRF3 luciferase reporter, at 10 µM, stronger effect = higher value
[8] = TLR3 IRF3 reporter activation blockers – cell-based, poly I:C stimulus, luciferase, 10K MLSCN set, primary screen (AID 602277;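 active = inhibition of the reporter signal at or above 50%; inactive = inhibition below 50%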); details: HEK293-TLR3 RL24 IRF3 luciferase reporter, at 10 µM, stronger effect = higher value
[9] = target: Alpha-2C adrenergic receptor (Homo sapiens) (UniProt P18825); experiment: compounds altering alpha2C-coupled GIRK flux – cell-based, HEK293 alpha2C/GIRK1/2, thallium flux, primary screen (AID 624;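 active = fluorescence slope after compound addition differing from the mean of all screened samples at 99.7% confidence, in either direction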;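 note: slope of fluorescence ratio to pre-addition baseline per second over 15 to 24 s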); details: thallium flux BTC fluorescence, at 10 µM, actives lie on both sides
Sequence of Alpha-2C adrenergic receptor (Homo sapiens) (P18825 whole entry, looked up): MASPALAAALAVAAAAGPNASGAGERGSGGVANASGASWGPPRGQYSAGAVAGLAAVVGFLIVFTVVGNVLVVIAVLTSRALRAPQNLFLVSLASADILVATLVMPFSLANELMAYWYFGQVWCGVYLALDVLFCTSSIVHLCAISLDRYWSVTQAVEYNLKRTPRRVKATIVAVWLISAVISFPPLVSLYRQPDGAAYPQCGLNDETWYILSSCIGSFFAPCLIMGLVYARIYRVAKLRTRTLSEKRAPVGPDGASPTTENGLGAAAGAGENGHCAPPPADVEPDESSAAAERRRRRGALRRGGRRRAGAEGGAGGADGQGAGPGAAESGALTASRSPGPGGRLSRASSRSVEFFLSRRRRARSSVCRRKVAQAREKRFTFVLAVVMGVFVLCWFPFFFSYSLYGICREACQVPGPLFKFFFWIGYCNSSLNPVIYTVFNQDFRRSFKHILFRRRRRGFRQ

[10] = Primary imaging screen for DUSP6 inhibitors that restore phospho-Erk in transfected HeLa cells, chemical complementation (AID 609;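 active = compounds giving at least 50% inhibition in the cell-based MKP-3 phosphatase rescue imaging test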;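 for inhibition: phospho-Erk level distribution per well compared with pooled transfected vehicle control wells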); details: HeLa MKP-3 transfected, phospho-Erk imaging KS statistic, at 10 µM, cells stimulated with TPA for 15 min
[11] = target: Dual specificity protein phosphatase 6 (Homo sapiens) (UniProt Q16828); experiment: as above; details: HeLa MKP-3 transfected, phospho-Erk imaging KS statistic; at 10 µM; stronger effect = higher value; cells stimulated with TPA for 15 min
Sequence of Dual specificity protein phosphatase 6 (Homo sapiens) (Q16828 whole entry, looked up): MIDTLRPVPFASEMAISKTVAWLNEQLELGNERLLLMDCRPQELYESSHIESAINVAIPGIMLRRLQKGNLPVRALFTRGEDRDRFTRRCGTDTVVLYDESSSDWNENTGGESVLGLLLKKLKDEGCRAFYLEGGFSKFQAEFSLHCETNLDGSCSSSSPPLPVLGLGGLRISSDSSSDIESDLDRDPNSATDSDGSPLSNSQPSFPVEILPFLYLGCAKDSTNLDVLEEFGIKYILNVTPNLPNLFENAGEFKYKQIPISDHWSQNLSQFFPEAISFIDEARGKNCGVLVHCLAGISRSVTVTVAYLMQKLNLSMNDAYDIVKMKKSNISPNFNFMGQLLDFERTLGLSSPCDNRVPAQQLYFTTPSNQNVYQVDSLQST

SMILES | cell count [1] | inhibition [1] | inhibition of aggregation [2] | nuclei count [2] [%] | inhibition [3] | nuclei count [3] [%] | fluorescence slope [4] | NADPH fluorescence slope [5] | fluorescence slope [6] | inhibition [7] | inhibition [8] | slope [9] | z-score ([10]; measured here: cell density z-score) | z-score ([10]; measured here: nuclear c-Myc green intensity z-score) | z-score ([10]; measured here: nuclear pErk red intensity z-score, stronger effect = higher value) | inhibition [11]
CCN(CC)c1ccc(NC(=O)c2[nH]c(C)c(C(C)=O)c2C)c(C)c1 | 911 | 7.1% (inactive) | 8.4% (inactive) | 109 | -105% (inactive) | 136 | -0.555 (inactive) | -3.3e-05 (inactive) | 0.00732 (inactive) | 2.56% (inactive) | -8.53% (inactive) | – | – | – | – | –
COc1ccccc1C(=O)Nc1ccc(S(=O)(=O)N2CCOCC2)cc1 | 353 | -6% (inactive) | 21.1% (inactive) | 61.9 | -85.7% (inactive) | 105 | -0.571 (inactive) | -5.6e-05 (inactive) | 0.00422 (inactive) | 10.8% (inactive) | 0.189% (inactive) | – | – | – | – | –
C=CCN1C(=O)/C(=C2\SC(N3CCOCC3)=NC2=O)c2cc(Br)ccc21 | 418 | 3.5% (inactive) | 22.3% (inactive) | 100 | -76% (inactive) | 86.1 | -0.519 (inactive) | -8.4e-05 (inactive) | 0.00286 (inactive) | -11.1% (inactive) | -37.3% (inactive) | – | – | – | – | –
O=C(NCc1ccc(Cl)cc1)c1ccc(COCC(F)(F)F)o1 | 702 | -3.9% (inactive) | -3.7% (inactive) | 91.3 | -28.9% (inactive) | 101 | -0.421 (inactive) | -0.00041 (inactive) | 0.00521 (inactive) | -1.43% (inactive) | -15.5% (inactive) | – | – | – | – | –
CCN(C(=O)CN1CCN(c2ccccc2OC)CC1)c1c(N)n(Cc2ccccc2)c(=O)[nH]c1=O | 471 | 1.1% (inactive) | -18.1% (inactive) | 63.9 | -52.2% (inactive) | 102 | -0.424 (inactive) | -0.000102 (inactive) | 0.00639 (inactive) | 9.1% (inactive) | 25.4% (inactive) | – | – | – | – | –
COc1ccc(OCc2nc(N)nc(Nc3cccc(C)c3C)n2)cc1 | 369 | 3.3% (inactive) | -10.8% (inactive) | 102 | – | – | -0.446 (inactive) | -1e-06 (inactive) | – | 4.49% (inactive) | 29% (inactive) | 0.00333 (inactive) | – | – | – | –
COc1cccc(-c2cc(C(=O)Nc3cc(OC)c(OC)c(OC)c3)no2)c1 | 461 | -4.5% (inactive) | 1.1% (inactive) | 55.1 | -12.3% (inactive) | 97.2 | -0.511 (inactive) | -4.5e-05 (inactive) | – | – | -2.13% (inactive) | 0.00712 (inactive) | – | – | – | –
COc1cccc(-c2cc3nc4c(c(N5CCC6(CC5)OCCO6)n3n2)CCCC4)c1 | 479 | 10.2% (inactive) | 18.9% (inactive) | 98.9 | – | 149 | -0.401 (inactive) | 2.4e-05 (inactive) | 0.00624 (inactive) | -10.9% (inactive) | -32.3% (inactive) | – | – | – | – | –
O=C1CC(=O)N(Cc2cccs2)C(=O)N1 | 336 | 4.7% (inactive) | 12.5% (inactive) | 98.3 | – | 116 | -0.632 (inactive) | 5.3e-05 (inactive) | 0.00466 (inactive) | 1.08% (inactive) | 6.01% (inactive) | – | – | – | – | –
CCCN1C2=C(C(=O)CCC2)C(c2ccc(O)c(Br)c2)C2=C1CCCC2=O | 736 | -30.6% (inactive) | 2% (inactive) | 97.2 | -7.3% (inactive) | 107 | -0.531 (inactive) | -5.9e-05 (inactive) | 0.00464 (inactive) | 9.76% (inactive) | 17.2% (inactive) | – | – | – | – | –
O=C(COc1ccc2c(c1)OCO2)NC12CC3CC(CC(C3)C1)C2 | 337 | -3.7% (inactive) | 1.3% (inactive) | 91.5 | -142% (inactive) | 99.1 | -0.411 (inactive) | -4.1e-05 (inactive) | 0.00898 (inactive) | -38.5% (inactive) | -35.6% (inactive) | – | – | – | – | –
CCOC(=O)N1CCC(NC(=O)CCc2c(C)nc3c(c(C)nn3C(C)(C)C)c2C)CC1 | 650 | 2.6% (inactive) | 7.1% (inactive) | 138 | -8.7% (inactive) | 106 | -0.397 (inactive) | 3.3e-05 (inactive) | 0.00517 (inactive) | 11% (inactive) | -3.64% (inactive) | – | – | – | – | –
O=C(O)CC(C(=O)OCCOc1ccccc1)N1CCOCC1 (centres undefined) | 504 | 6.4% (inactive) | – | – | -77.1% (inactive) | 109 | – | – | – | – | – | – | – | – | – | –
COc1ccc2cc([C@H](C)C(=O)O)ccc2c1 | 649 | -0.4% (inactive) | – | – | -51.6% (inactive) | 120 | -0.491 (inactive) | -6.7e-05 (inactive) | – | 13.2% (inactive) | 30.5% (inactive) | 0.00486 (inactive) | -0.246 | 0.258 | 0.308 | 5.42% (inactive)
